Data published in PubChem BioAssay (NCI).
The panel holds about 83,000 compounds, 20% with a hit somewhere; the sample as a whole holds those more often.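 Each cell line was grown in a 96-well plate and treated with one concentration of compound for 48 hours. Values below 10 were considered active.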 Activity calls are given as the source filed them.

Legend:
Experiment in all cases: NCI-60 one-dose screen, 48 h (100 = growth as untreated, 0 = no growth, -100 = all killed)
HCT-15 colon = settings: 10 µM unless noted
HT29 colon = settings: 10 µM unless noted
SNB-75 CNS = settings: 10 µM unless noted
SNB-19 CNS = settings: 10 µM unless noted
U251 CNS = settings: 10 µM unless noted
PC-3 prostate = settings: 10 µM unless noted
SK-MEL-5 melanoma = settings: 10 µM unless noted
UACC-62 melanoma = settings: 10 µM unless noted
LOX IMVI melanoma = settings: 10 µM unless noted
SK-MEL-28 melanoma = settings: 10 µM unless noted
SK-MEL-2 melanoma = settings: 10 µM unless noted
EKVX NSCLC = settings: 10 µM unless noted
SN12C renal = settings: 10 µM unless noted
UO-31 renal = settings: 10 µM unless noted
TK-10 renal = settings: 10 µM unless noted
ACHN renal = settings: 10 µM unless noted
CAKI-1 renal = settings: 10 µM unless noted
A498 renal = settings: 10 µM
HL-60(TB) leukemia = settings: 10 µM unless noted
CCRF-CEM leukemia = settings: 10 µM unless noted

Measured: growth

OCCNC(Cc1ccccc1)c1ccc2c(c1)OCO2 (configuration not stated)
inactive: HCT-15 colon 100% | HT29 colon 73% | SNB-75 CNS 108% | SNB-19 CNS 106% | U251 CNS 92.9% | PC-3 prostate 73.1% | SK-MEL-5 melanoma 101% | UACC-62 melanoma 92.4% | LOX IMVI melanoma 93.5% | SK-MEL-28 melanoma 109% | SK-MEL-2 melanoma 72.2% | EKVX NSCLC 100% | SN12C renal 98.8% | UO-31 renal 78.9% | TK-10 renal 73.2% | ACHN renal 106% | CAKI-1 renal 97.1% | A498 renal 86.5% | HL-60(TB) leukemia 79.6% | CCRF-CEM leukemia 111%

CC1=C2[C@@H](CC1)[C@]1(C)O[C@@](C(C)C)(C[C@H]1O)[C@H]2OC(=O)C1CC1c1ccccc1 (some centres not stated)
inactive: HCT-15 colon 89.8% | HT29 colon 103% | SNB-75 CNS 88% | SNB-19 CNS 102% | U251 CNS 84.3% | PC-3 prostate 56.9% | SK-MEL-5 melanoma 85.4% | UACC-62 melanoma 75.6% | LOX IMVI melanoma 93.3% | SK-MEL-28 melanoma 105% | SK-MEL-2 melanoma 87.7% | EKVX NSCLC 88% | SN12C renal 91.7% | UO-31 renal 74.7% | TK-10 renal 104% | ACHN renal 84.2% | CAKI-1 renal 79.5% | A498 renal 72.7% | HL-60(TB) leukemia 80.5% | CCRF-CEM leukemia 74.9%

COc1ccc(/C(C)=C(\c2ccc(OCCN3CCOCC3)cc2)c2ccc(OC(=O)Cc3ccccc3)cc2)cc1
inactive: HCT-15 colon 98.5% | HT29 colon 92.4% | SNB-75 CNS 121% | SNB-19 CNS 111% | U251 CNS 102% | PC-3 prostate 94.5% | SK-MEL-5 melanoma 106% | UACC-62 melanoma 106% | LOX IMVI melanoma 103% | SK-MEL-28 melanoma 108% | SK-MEL-2 melanoma 96.1% | EKVX NSCLC 97.7% | SN12C renal 107% | UO-31 renal 97% | TK-10 renal 108% | ACHN renal 101% | CAKI-1 renal 97.5% | A498 renal 108% | HL-60(TB) leukemia 118% | CCRF-CEM leukemia 98.3%

C=CC1=C[C@@H]2[C@@H]3O[C@]4(CC[C@H](O4)[C@@H](C)C[C@@H](O)C3=O)C[C@H](O)C3=NCC[C@@]32CC1
active: HCT-15 colon -13.9% | HT29 colon -13.6% | SNB-75 CNS -95.8% | SNB-19 CNS -16.2% | U251 CNS -7% | PC-3 prostate -20.1% | SK-MEL-5 melanoma -90.2% | UACC-62 melanoma -68.3% | LOX IMVI melanoma -59.9% | SK-MEL-28 melanoma -59.8% | SK-MEL-2 melanoma -45.1% | EKVX NSCLC -29.1% | SN12C renal -15% | UO-31 renal -38.8% | TK-10 renal -21% | ACHN renal -64.8% | CAKI-1 renal -11.4% | A498 renal -82.6% | HL-60(TB) leukemia -5.3% | CCRF-CEM leukemia 4.16%

CC12CC=CCC1CCC1C2CCC2(C)C(c3ccc(=O)oc3)CCC12O (configuration not stated)
active: HCT-15 colon -66.3% | HT29 colon -44.7% | SNB-75 CNS -61.7% | SNB-19 CNS -98.3% | U251 CNS -73.3% | PC-3 prostate -6.92% | SK-MEL-5 melanoma -47.5% | UACC-62 melanoma -72.9% | LOX IMVI melanoma -78% | SK-MEL-28 melanoma -33.8% | SK-MEL-2 melanoma -33.6% | EKVX NSCLC -85.1% | SN12C renal -13.1% | UO-31 renal -91.4% | TK-10 renal -62.2% | ACHN renal -90% | CAKI-1 renal -57% | A498 renal -22.7% | HL-60(TB) leukemia -14% | CCRF-CEM leukemia 1.08%

Cc1cc(N(CCCl)CCCl)ccc1C=Nc1ccccc1-c1ccccc1
active: UACC-62 melanoma 6.46%
inactive: HCT-15 colon 79.4% | HT29 colon 89.3% | SNB-75 CNS 66.1% | SNB-19 CNS 77.9% | U251 CNS 63.3% | PC-3 prostate 85.5% | SK-MEL-5 melanoma 85.7% | LOX IMVI melanoma 66.3% | SK-MEL-28 melanoma 95.2% | SK-MEL-2 melanoma 115% | EKVX NSCLC 101% | SN12C renal 54.8% | UO-31 renal 59.5% | TK-10 renal 88.2% | ACHN renal 34.4% | CAKI-1 renal 27.6% | HL-60(TB) leukemia 48.4% | CCRF-CEM leukemia 54.2%

COP(=S)(N1CC1)N1CC1
inactive: HCT-15 colon 109% | HT29 colon 103% | SNB-75 CNS 103% | SNB-19 CNS 112% | U251 CNS 108% | PC-3 prostate 91.9% | SK-MEL-5 melanoma 104% | UACC-62 melanoma 109% | LOX IMVI melanoma 104% | SK-MEL-28 melanoma 114% | SK-MEL-2 melanoma 103% | EKVX NSCLC 106% | SN12C renal 112% | UO-31 renal 84.3% | TK-10 renal 110% | ACHN renal 103% | CAKI-1 renal 93.6% | HL-60(TB) leukemia 106% | CCRF-CEM leukemia 105%

c1cc2c(c3c1CCNC3)OCO2
inactive: HCT-15 colon 102% | HT29 colon 91.8% | SNB-75 CNS 86.8% | SNB-19 CNS 106% | U251 CNS 92.6% | PC-3 prostate 102% | SK-MEL-5 melanoma 101% | UACC-62 melanoma 100% | LOX IMVI melanoma 95.7% | SK-MEL-28 melanoma 109% | SK-MEL-2 melanoma 101% | EKVX NSCLC 95.6% | SN12C renal 100% | UO-31 renal 90.2% | TK-10 renal 101% | ACHN renal 111% | CAKI-1 renal 91.1% | HL-60(TB) leukemia 101% | CCRF-CEM leukemia 124%

C[C@]12CCc3sc(-c4ccccc4O)nc3C1=CC[C@@H]1[C@@H]2CC[C@]2(C)C(=O)CC[C@@H]12
inactive: HCT-15 colon 98% | HT29 colon 104% | SNB-75 CNS 95.5% | SNB-19 CNS 101% | U251 CNS 102% | PC-3 prostate 98.9% | SK-MEL-5 melanoma 110% | UACC-62 melanoma 94.3% | LOX IMVI melanoma 104% | SK-MEL-28 melanoma 113% | SK-MEL-2 melanoma 105% | EKVX NSCLC 99.7% | SN12C renal 101% | UO-31 renal 85.8% | TK-10 renal 104% | ACHN renal 98.8% | CAKI-1 renal 83.5% | HL-60(TB) leukemia 103% | CCRF-CEM leukemia 118%

COc1cc2ncnc(Nc3ccc(F)c(Cl)c3)c2cc1OCC(=O)N1CCN(C)CC1
inactive: HCT-15 colon 93.4% | HT29 colon 90.6% | SNB-75 CNS 92.2% | SNB-19 CNS 79.6% | U251 CNS 101% | PC-3 prostate 86% | SK-MEL-5 melanoma 97.5% | UACC-62 melanoma 98.1% | LOX IMVI melanoma 91.5% | SK-MEL-28 melanoma 102% | SK-MEL-2 melanoma 94.4% | EKVX NSCLC 61.8% | SN12C renal 76.9% | UO-31 renal 55.9% | TK-10 renal 23.4% | ACHN renal 37.8% | CAKI-1 renal 44.1% | A498 renal 69.9% | CCRF-CEM leukemia 87%

C/C(=C\c1cc(C(F)(F)F)nn1CCNC(=O)OC(C)(C)C)[C@@H]1C[C@@H]2O[C@]2(C)CCC[C@H](C)[C@H](O)[C@@H](C)C(=O)C(C)(C)[C@@H](O)CC(=O)O1
inactive: HCT-15 colon 39.5% | HT29 colon 23.6% | SNB-75 CNS 37.2% | SNB-19 CNS 65.4% | U251 CNS 61.4% | PC-3 prostate 32% | SK-MEL-5 melanoma 38.8% | UACC-62 melanoma 40.7% | LOX IMVI melanoma 55.9% | SK-MEL-28 melanoma 79.2% | SK-MEL-2 melanoma 75.1% | EKVX NSCLC 65% | SN12C renal 87% | UO-31 renal 49.5% | TK-10 renal 69.2% | ACHN renal 74.6% | CAKI-1 renal 47.1% | A498 renal 49.3% | CCRF-CEM leukemia 67.2%

O=C(CCCCCCC(=O)Nc1ccc(N(CCCl)CCCl)cc1)NO
inactive: HCT-15 colon 72% | HT29 colon 30.5% | SNB-19 CNS 45% | U251 CNS 17.9% | PC-3 prostate 54.6% | UACC-62 melanoma 14.5% | SK-MEL-28 melanoma 35.3% | SK-MEL-2 melanoma 49.5% | EKVX NSCLC 76.7% | SN12C renal 18.8% | UO-31 renal 62% | TK-10 renal 38.5% | ACHN renal 16.7% | CAKI-1 renal 23% | A498 renal 54.1% | CCRF-CEM leukemia 19.4%
active: SNB-75 CNS 6.28% | SK-MEL-5 melanoma -56.6% | LOX IMVI melanoma -19.9%

CC(C)=CCC[C@H](C(=O)O)[C@@H]1CC[C@]2(C)C3=C(CC[C@@]12C)[C@@]1(C)CC[C@H](O)C(C)(C)[C@@H]1CC3
inactive: HCT-15 colon 97.7% | HT29 colon 91% | SNB-75 CNS 90.1% | SNB-19 CNS 97.1% | U251 CNS 94.5% | PC-3 prostate 84.8% | SK-MEL-5 melanoma 103% | UACC-62 melanoma 96.1% | LOX IMVI melanoma 102% | SK-MEL-28 melanoma 103% | SK-MEL-2 melanoma 91% | EKVX NSCLC 95% | SN12C renal 102% | UO-31 renal 89.8% | TK-10 renal 93.8% | ACHN renal 101% | CAKI-1 renal 75% | A498 renal 104% | CCRF-CEM leukemia 109%
